# PubChem BioAssay
# “And” between values parts separate entries of the source, which are not always exact repeats. Identical values can stand only once. The source made the active and inactive calls.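 How the source made its calls, unless noted: active means normalized viability below 100% at a tested concentration; inactive means the rest.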
# Assays:
# [1] = sensitizers of A549 cells to miR-34 induction, primary screen, imaging, A549 dox-inducible miR-34, nuclei and caspase counts (AID 1347080;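 active means compounds whose cell count with miR-34 switched on is under 0.7 times the count with it off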); details: A549 miR-34 inducible, Hoechst nuclei count, 48 h
# [2] = survival rescue of mitochondrial mutant cells in low glucose, primary screen, MELAS cybrids, Rieske KO mouse fibroblasts, CellTiter-Glo (AID 1508586;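 active means mean z-score across replicates of 1.96 or higher in either the MELAS or the Rieske mutant cell line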;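 further: z relative to plate mean and SD of compound and empty wells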)
# [3] = ovarian cancer cell viability with rucaparib, profiling panel, oncology-focused library, rucaparib conditional (AID 1508598); details: patient-derived ovarian cancer cells, CellTiter-Glo viability, 144 h, stronger effect = lower value
# [4] = LFS_MB_P medulloblastoma growth inhibition, cell-based, chromothripsis tumors, cisplatin or BGB combos (AID 1671449; in the data active means inhibition above about 80%;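 further: cells exposed for 96 hours; 0% = vehicle DMSO and 100% = killing by high DMSO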); details: LFS_MB_P medulloblastoma cells
# [5] = HDN33 neuroblastoma growth inhibition, cell-based, chromothripsis tumors, cisplatin or BGB combos (AID 1671450; in the data active means inhibition above about 80%;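 further: cells exposed to compound for four days; 0% = vehicle DMSO and 100% = cell killing by high DMSO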); details: HDN33 neuroblastoma cells, stronger effect = higher value
# [6] = ICB984 medulloblastoma cell growth inhibition, synergistic combos for chromothripsis tumors, cisplatin or BGB combos (AID 1671451; call rule not given here;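 further: cells exposed for 96 hours before readout; 0% = vehicle DMSO and 100% = killing by high DMSO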); details: ICB984 medulloblastoma cells, drug combinations, stronger effect = higher value
# [7] = LFS_MB_1R medulloblastoma cell growth inhibition, synergistic combos for chromothripsis tumors, cisplatin or BGB combos (AID 1671452; in the data active means inhibition above about 80%;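 further: cells exposed for 96 hours before readout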); details: LFS_MB_1R medulloblastoma cells, stronger effect = higher value
# [8] = HTB85 osteosarcoma cell growth inhibition, synergistic combos for chromothripsis tumors, BGB or cisplatin IC20 combos (AID 1671453; in the data active means inhibition above about 80%;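 further: cells exposed for 96 hours before readout; 0% = vehicle DMSO and 100% = high DMSO killing control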); details: HTB85 osteosarcoma cells, drug combinations, stronger effect = higher value
# [9] = CRL2098 osteosarcoma cell growth inhibition, synergistic combos for chromothripsis tumors, BGB or cisplatin IC20 combos (AID 1671454; in the data active means inhibition above about 80%;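 further: cells exposed for 96 h before readout; 0% = vehicle DMSO and 100% = killing by high DMSO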); details: CRL2098 osteosarcoma cells, drug combinations, stronger effect = higher value
# [10] = HD-MB03 medulloblastoma cell growth inhibition, synergistic combos for chromothripsis tumors, BGB or cisplatin IC20 combos (AID 1671455; in the data active means inhibition above about 83%;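 further: 0% = vehicle DMSO and 100% = high DMSO as cytotoxic control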); details: HD-MB03 medulloblastoma cells, stronger effect = higher value
# [11] = UWB1.289 ovarian carcinoma cell growth inhibition, synergistic combos for chromothripsis tumors, BGB or cisplatin combos (AID 1671456; in the data active means inhibition above about 80%;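 further: cells exposed to compound for four days; 0% = vehicle DMSO and 100% = killing by high DMSO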); details: UWB1.289 ovarian carcinoma cells, stronger effect = higher value
# [12] = LFS_MB_2R medulloblastoma cell growth inhibition, synergistic combos for chromothripsis tumors, cisplatin combos (AID 1671457; in the data active means inhibition above about 80%;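 further: cells exposed to compound for four days before readout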); details: LFS_MB_2R medulloblastoma cells, stronger effect = higher value
# [13] = MDA-MB-436 breast carcinoma cell growth inhibition, synergistic combos for chromothripsis tumors, BGB or cisplatin combos (AID 1671458; call rule not given here;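 further: cells exposed for 96 hours; 0% = vehicle DMSO and 100% = killing by high DMSO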); details: MDA-MB-436 breast carcinoma growth inhibition, drug combinations, stronger effect = higher value
# [14] = UWB1.289_BRCA1 ovarian cancer growth, cell-based, BGB or cisplatin combinations (AID 1671459; in the data active means inhibition above about 80%); details: UWB1.289 BRCA1 ovarian carcinoma, drug combinations, stronger effect = higher value
# [15] = human astrocyte viability loss, single and combined drugs, cytotoxicity control for chromothriptic childhood tumor combination screen, cell-based, BGB or cisplatin IC20 combos (AID 1671460; in the data active means inhibition above about 80%;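 further: cells exposed to compounds for 96 hours before viability readout; 0% = vehicle and 100% = killing control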); details: Human astrocytes, drug combinations, stronger effect = higher value
# [16] = growth inhibition of BT084 medulloblastoma cells, cell-based, ICGC_MB145, cisplatin and BGB IC40 combos (AID 1671461; in the data active means inhibition above about 80%;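 further: cells exposed to drugs for 96 hours; 0% = vehicle DMSO and 100% = high DMSO full killing control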); details: drug combinations, stronger effect = higher value
# [17] = growth inhibition of RCMB18 medulloblastoma cells, cell-based, cisplatin and BGB IC40 combos (AID 1671462; in the data active means inhibition above about 80%;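 further: cells exposed to compound for four days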); details: stronger effect = higher value
# [18] = growth inhibition of CRL1545 osteosarcoma cells, cell-based, cisplatin and BGB IC20 combos (AID 1671464; in the data active means inhibition above about 80%;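 further: cells exposed to compound for 96 hours before readout; 0% = vehicle DMSO and 100% = high DMSO killing control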); details: stronger effect = higher value
# [19] = measured here: combination with BGB IC40, at 0.05 µM
# [20] = measured here: with BGB IC20 combination, at 0.5 µM
# [21] = measured here: with cisplatin IC20 combination, at 0.5 µM
# [22] = measured here: combination with cisplatin, at 0.5 µM
# [23] = measured here: combination with cisplatin, at 5 µM
compound,measurement,setting,value
CCOC(=O)NCCCC(=O)NCCc1ccccc1,fold change,"[1]; stronger effect = lower value, cell number ratio, induced over uninduced",0.978 (inactive)
same,fold change,[1]; measured here: relative caspase fold change +Dox/-Dox,0.408
same,cell count,"[1]; measured here: total cells with miR-34 induction, stronger effect = lower value",8950
same,cell count,[1]; measured here: total cells without miR-34 induction,9150
same,z-score,"[2]; MELAS cybrid survival, CellTiter-Glo 48 h, stronger effect = higher value",-0.307 (inactive)
same,z-score,"[2]; Rieske KO mouse fibroblast survival, CellTiter-Glo 72 h",0.919
same,viability,"[3]; at 0.000305 µM, OCI-C5x cells, with rucaparib 10 µM, 100% = cells with rucaparib alone",123% (inactive)
same,viability,"[3]; at 0.000305 µM, OCI-C5x cells, without rucaparib",98.5% (active)
same,viability,"[3]; at 0.000305 µM, OCI-P5x cells, with rucaparib 20 µM, 100% = cells with rucaparib alone",93.8% (active)
same,viability,"[3]; at 0.000305 µM, OCI-P5x cells, without rucaparib",94.2% (active)
same,viability,"[3]; at 0.00122 µM, OCI-C5x cells, with rucaparib 10 µM, 100% = cells with rucaparib alone",108% (inactive)
same,viability,"[3]; at 0.00122 µM, OCI-C5x cells, without rucaparib",102% (inactive)
same,viability,"[3]; at 0.00122 µM, OCI-P5x cells, with rucaparib 20 µM, 100% = cells with rucaparib alone",95.3% (active)
same,viability,"[3]; at 0.00122 µM, OCI-P5x cells, without rucaparib",93.4% (active)
same,viability,"[3]; at 0.00488 µM, OCI-C5x cells, with rucaparib 10 µM, 100% = cells with rucaparib alone",111% (inactive)
same,viability,"[3]; at 0.00488 µM, OCI-C5x cells, without rucaparib",110% (inactive)
same,viability,"[3]; at 0.00488 µM, OCI-P5x cells, with rucaparib 20 µM, 100% = cells with rucaparib alone",92.7% (active)
same,viability,"[3]; at 0.00488 µM, OCI-P5x cells, without rucaparib",96.6% (active)
same,viability,"[3]; at 0.0195 µM, OCI-C5x cells, with rucaparib 10 µM, 100% = cells with rucaparib alone",116% (inactive)
same,viability,"[3]; at 0.0195 µM, OCI-C5x cells, without rucaparib",115% (inactive)
same,viability,"[3]; at 0.0195 µM, OCI-P5x cells, with rucaparib 20 µM, 100% = cells with rucaparib alone",93.3% (active)
same,viability,"[3]; at 0.0195 µM, OCI-P5x cells, without rucaparib",94.2% (active)
same,viability,"[3]; at 0.0781 µM, OCI-C5x cells, with rucaparib 10 µM, 100% = cells with rucaparib alone",110% (inactive)
same,viability,"[3]; at 0.0781 µM, OCI-C5x cells, without rucaparib",108% (inactive)
same,viability,"[3]; at 0.0781 µM, OCI-P5x cells, with rucaparib 20 µM, 100% = cells with rucaparib alone",94.7% (active)
same,viability,"[3]; at 0.0781 µM, OCI-P5x cells, without rucaparib",99.6% (active)
same,viability,"[3]; at 0.313 µM, OCI-C5x cells, with rucaparib 10 µM, 100% = cells with rucaparib alone",117% (inactive)
same,viability,"[3]; at 0.313 µM, OCI-C5x cells, without rucaparib",106% (inactive)
same,viability,"[3]; at 0.313 µM, OCI-P5x cells, with rucaparib 20 µM, 100% = cells with rucaparib alone",88.9% (active)
same,viability,"[3]; at 0.313 µM, OCI-P5x cells, without rucaparib",104% (inactive)
same,viability,"[3]; at 1.25 µM, OCI-C5x cells, with rucaparib 10 µM, 100% = cells with rucaparib alone",118% (inactive)
same,viability,"[3]; at 1.25 µM, OCI-C5x cells, without rucaparib",111% (inactive)
same,viability,"[3]; at 1.25 µM, OCI-P5x cells, with rucaparib 20 µM, 100% = cells with rucaparib alone",89.5% (active)
same,viability,"[3]; at 1.25 µM, OCI-P5x cells, without rucaparib",99.1% (active)
same,viability,"[3]; at 5 µM, OCI-C5x cells, with rucaparib 10 µM, 100% = cells with rucaparib alone",116% (inactive)
same,viability,"[3]; at 5 µM, OCI-C5x cells, without rucaparib",109% (inactive)
same,viability,"[3]; at 5 µM, OCI-P5x cells, with rucaparib 20 µM, 100% = cells with rucaparib alone",83.3% (active)
same,viability,"[3]; at 5 µM, OCI-P5x cells, without rucaparib",89.3% (active)
same,inhibition,"[4]; at 0.5 µM, stronger effect = higher value",-22.5% (inactive) and -16.6% (inactive)
same,inhibition,"[4]; measured here: combination with BGB IC20, at 0.005 µM",-34.5% and -4.15%
same,inhibition,"[4]; measured here: combination with BGB IC40, at 0.005 µM",74.6% and -15.4%
same,inhibition,[4]; [19],-17.3% and -8.02%
same,inhibition,"[4]; measured here: combination with cisplatin, at 0.5 µM, stronger effect = higher value",-12.8% and -32.3%
same,inhibition,"[4]; measured here: combination with cisplatin, at 5 µM, stronger effect = higher value",-34.9% and -31.3%
same,inhibition,"[5]; BGB combo, at 5 µM",-65.3% and -26.9%
same,inhibition,[5]; at 0.5 µM,-38.5% (inactive) and -17.7% (inactive)
same,inhibition,"[5]; cisplatin combo, at 5 µM",-63.5% and -31.2%
same,inhibition,[5]; [20],-39.2% and -23.4%
same,inhibition,[5]; [21],-28% and -17.7%
same,inhibition,"[5]; single agent, at 5 µM",-54.8% and -22.1%
same,inhibition,"[6]; BGB IC20 combo, at 0.005 µM",-37.9% and -8.12%
same,inhibition,"[6]; BGB IC40 combo, at 0.005 µM",-29.1% and -31.3%
same,inhibition,"[6]; BGB IC40 combo, at 0.05 µM",-30% and -50.9%
same,inhibition,[6]; at 0.5 µM,-27.9% (inactive) and -27.3% (inactive)
same,inhibition,"[6]; cisplatin combo, at 0.05 µM",-36.7% and -56.9%
same,inhibition,"[6]; cisplatin combo, at 0.5 µM",-28.4% and -31.6%
same,inhibition,"[6]; cisplatin combo, at 5 µM",-21.8% and -22.7%
same,inhibition,"[6]; measured here: 5 uM single agent, at 5 µM",-34% and -5.68%
same,inhibition,[7]; at 0.5 µM,-35.7% (inactive) and -30.1% (inactive)
same,inhibition,[7]; [19],-32.7% and -26.4%
same,inhibition,[7]; [22],-69.3% and -37.1%
same,inhibition,[7]; [23],-41.3% and -32.8%
same,inhibition,[8]; at 0.5 µM,-20.7% (inactive) and -9.16% (inactive)
same,inhibition,"[8]; measured here: with BGB IC20, at 0.5 µM",-7.26% and 6.66%
same,inhibition,"[8]; measured here: with BGB IC20, at 5 µM",-10.7% and -19.1%
same,inhibition,"[8]; measured here: with cisplatin IC20, at 0.5 µM",-27.1% and -24.2%
same,inhibition,"[8]; measured here: with cisplatin IC20, at 5 µM",18% and -25.8%
same,inhibition,"[8]; single agent, at 5 µM",-17.5% and -2.77%
same,inhibition,[9]; at 0.5 µM,-89.4% (inactive) and -48.9% (inactive)
same,inhibition,"[9]; measured here: combination with BGB at IC20, at 0.5 µM",-73.5% and 13.5%
same,inhibition,"[9]; measured here: combination with cisplatin at IC20, at 0.5 µM",-117% and -69.6%
same,inhibition,[10]; at 0.5 µM,-22.5% (inactive) and -0.04% (inactive)
same,inhibition,"[10]; measured here: combo with BGB at IC20, at 0.5 µM",-19.9% and -14.2%
same,inhibition,"[10]; measured here: combo with cisplatin at IC20, at 0.5 µM",-31.5% and 17.9%
same,inhibition,[11]; at 0.5 µM,-19.7% (inactive) and -14.9% (inactive)
same,inhibition,"[11]; measured here: inhibition with BGB combination, at 0.05 µM",-30.7% and -21.8%
same,inhibition,"[11]; measured here: inhibition with cisplatin combination, at 0.05 µM",-28.1% and -20.9%
same,inhibition,[12]; at 0.5 µM,-12.3% (inactive) and -24.7% (inactive)
same,inhibition,[12]; [22],-9.92% and -32%
same,inhibition,[12]; [23],-15.4% and -22.8%
same,inhibition,[13]; at 0.5 µM,-30.7% (inactive) and -10.1% (inactive)
same,inhibition,"[13]; measured here: BGB combination, at 0.5 µM",-24.7% and -2.6%
same,inhibition,"[13]; measured here: BGB combination, at 5 µM",-6.13% and -14.1%
same,inhibition,"[13]; measured here: cisplatin combination, at 0.5 µM",-47% and -19.2%
same,inhibition,"[13]; measured here: cisplatin combination, at 5 µM",-39.2% and -16.3%
same,inhibition,"[14]; BGB combination, concentration series, at 5 µM",-32.5% and 1.48%
same,inhibition,[14]; at 0.5 µM,-24.6% (inactive) and -10.6% (inactive)
same,inhibition,"[14]; cisplatin combination, concentration series, at 5 µM",-5.77% and 15.9%
same,inhibition,[15]; at 0.5 µM,6.08% (inactive) and 5.44% (inactive)
same,inhibition,"[15]; measured here: combo with BGB IC20, at 0.5 µM",1.7% and -5.49%
same,inhibition,"[15]; measured here: combo with cisplatin IC20, at 0.5 µM",7.7% and 23%
same,inhibition,[16]; at 0.5 µM,-9.48% (inactive) and -15.9% (inactive)
same,inhibition,"[16]; cisplatin combination, at 0.5 µM",-0.569% and -16.9%
same,inhibition,"[16]; cisplatin combination, at 5 µM",-138% and -1.29%
same,inhibition,"[16]; measured here: BGB IC40 combination 0.05 uM, at 0.05 µM",-26.7% and -17.1%
same,inhibition,"[16]; single agent, at 5 µM",-8.38% and 9.97%
same,inhibition,[17]; at 0.5 µM,-8.55% (inactive) and -27.8% (inactive)
same,inhibition,"[17]; cisplatin combo, at 5 µM",7.25% and -23.2%
same,inhibition,"[17]; measured here: BGB IC40 combination, at 0.05 µM",-14% and -29.5%
same,inhibition,[17]; [22],4.17% and -12.7%
same,inhibition,"[17]; single agent, at 5 µM",-2.65% and -61.4%
same,inhibition,[18]; at 0.5 µM,-24.2% (inactive) and -17.6% (inactive)
same,inhibition,[18]; [20],-40% and -29.3%
same,inhibition,[18]; [21],-18.2% and -11.8%
same,inhibition,"[18]; single agent, at 0.05 µM",-24.2% and 17.5%
same,inhibition,"[18]; single agent, at 5 µM",9.21% and -20.7%
